PubChem BioAssay AID1159580 (chemical genetic matrix, 2015)
Hit rate of the full screen: of about 5,500 compounds, about 2,000 (36%) were called active. Another 18% or so got no clear call; they are omitted. Rule as the data show it: active = normalized growth mostly below about 0.91 (no sharp cut-off); inconclusive = no clear call, values can overlap the other calls; inactive = mostly above about 0.92. This is one part of the list.

Experiment: chemical genetic growth profiling, strain panel (AID 1159580);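 also: tested at 20 µM; growth read once vehicle control cultures reached saturation at 30 °C; 1 = growth at the plate median or of vehicle wells; lower values mean less growth of the strain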
Settings: S. cerevisiae deletion strains, growth OD
[1] = locus YAL040C, strain CLN3, hits give low values
[2] = locus YER002W, strain NOP16, hits give low values
[3] = locus YJR075W, strain HOC1, hits give low values
[4] = locus YNL128W, strain TEP1, hits give low values
[5] = locus YNL197C, strain WHI3, hits give low values
[6] = locus YNL224C, strain SQS1, hits give low values
[7] = locus YOR083W, strain WHI5 (second series), hits give low values

Measured: normalized growth

NCCc1cc(O)c(O)cc1O
active: locus YAL021C, strain ccr4, hits give low values 0.856 | locus YBR231C, strain swc5, hits give low values 0.884 | locus YDR069C, strain doa4, hits give low values 0.833 | locus YEL003W, strain gim4, hits give low values 0.908 | locus YER015W, strain faa2, hits give low values 0.887 | locus YER155C, strain BEM2 (second series), hits give low values 0.847 | locus YGL173C, strain kem1, hits give low values 0.838 | locus YHR027C, strain rpn1, hits give low values 0.9 | locus YJL164C, strain tpk1, hits give low values 0.914 | locus YJL166W, strain qcr8, hits give low values 0.877 | locus YLR342W, strain FKS1, hits give low values 0.861 | locus YMR058W, strain fet3, hits give low values 0.697 | locus YNL209W, strain ssb2, hits give low values 0.899 | locus YNL248C, strain rpa49, hits give low values 0.807 | locus YOR106W, strain vam3, hits give low values 0.805 | locus YPL051W, strain arl3, hits give low values 0.854 | locus YPL106C, strain sse1, hits give low values 0.847
inactive: locus YAL026C, strain drs2, hits give low values 0.924 | locus YAL030W, strain snc1, hits give low values 0.938 | locus YBL061C, strain skt5, hits give low values 0.948 | locus YBR009C, strain hhf1, hits give low values 0.963 | locus YBR023C, strain chs3, hits give low values 0.94 | locus YBR171W, strain sec66, hits give low values 0.983 | locus YBR279W, strain paf1, hits give low values 0.948 | locus YCL011C, strain gbp2, hits give low values 0.96 | locus YCL016C, strain dcc1, hits give low values 0.962 | locus YCL061C, strain MRC1, hits give low values 0.934 | locus YCL069W, strain vba3, hits give low values 0.966 | locus YCR088W, strain abp1, hits give low values 0.999 | locus YDL005C, strain med2, hits give low values 1.01 | locus YDL040C, strain nat1, hits give low values 0.995 | locus YDR001C, strain nth1, hits give low values 1 | locus YDR137W, strain rgp1, hits give low values 0.993 | locus YDR159W, strain sac3, hits give low values 1.02 | locus YDR195W, strain ref2 0.97 | locus YDR297W, strain sur2, hits give low values 0.941 | locus YDR334W, strain swr1, hits give low values 0.951 | locus YDR335W, strain msn5, hits give low values 0.924 | locus YDR392W, strain spt3, hits give low values 0.882 | locus YEL037C, strain rad23, hits give low values 0.964 | locus YEL061C, strain CIN8 (second series), hits give low values 0.987 | locus YER016W, strain bim1, hits give low values 0.967 | locus YER111C, strain swi4, hits give low values 0.966 | locus YFR010W, strain ubp6, hits give low values 0.921 | locus YGL167C, strain pmr1, hits give low values 0.976 | locus YGL227W, strain vid30, hits give low values 1.01 | locus YGL240W, strain doc1, hits give low values 0.917 | locus YGL253W, strain hxk2, hits give low values 0.963 | locus YHR013C, strain ard1, hits give low values 0.954 | locus YHR030C, strain SLT2, hits give low values 0.975 | locus YHR079C, strain IRE1, hits give low values 0.938 | locus YHR142W, strain chs7, hits give low values 0.949 | locus YJL092W, strain hpr5, hits give low values 0.953 | locus YJL095W, strain BCK1 (second series), hits give low values 0.964 | locus YJL095W, strain BCK1, hits give low values 0.989 | locus YJL115W, strain asf1, hits give low values 0.984 | locus YJL129C, strain trk1, hits give low values 1.09 | locus YJL154C, strain vps35, hits give low values 1.01 | locus YJR066W, strain TOR1, hits give low values 0.919 | locus YKL160W, strain elf1, hits give low values 0.945 | locus YKR026C, strain gcn3, hits give low values 0.997 | locus YKR091W, strain srl3, hits give low values 1 | locus YLL001W, strain dnm1, hits give low values 0.921 | locus YLL026W, hits give low values 0.933 | locus YLL041C, strain sdh2, hits give low values 1.01 | locus YLR027C, strain aat2, hits give low values 0.931 | locus YLR113W, strain HOG1, hits give low values 1 | locus YLR221C, strain rsa3, hits give low values 0.939 | locus YLR258W, strain gsy2, hits give low values 0.964 | locus YLR262C, strain YPT6 (second series), hits give low values 0.901 | locus YLR320W, strain mms22, hits give low values 0.884 | locus YLR357W, strain rsc2, hits give low values 0.901 | locus YLR370C, strain arc18, hits give low values 0.931 | locus YLR384C, strain iki3, hits give low values 0.981 | locus YML120C, strain ndi1, hits give low values 0.95 | locus YMR125W, strain sto1, hits give low values 1.01 | locus YMR129W, hits give low values 0.991 | locus YMR205C, strain PFK2, hits give low values 0.943 | locus YMR231W, strain pep5, hits give low values 0.98 | locus YNL071W, strain lat1, hits give low values 0.952 | locus YNL183C, strain NPR1, hits give low values 0.956 | locus YNL322C, strain KRE1 (second series), hits give low values 0.995 | locus YNR049C, strain mso1, hits give low values 0.987 | locus YOR001W, strain rrp6, hits give low values 0.934 | locus YOR070C, strain gyp1, hits give low values 0.965 | locus YOR080W, strain dia2, hits give low values 0.937 | locus YOR083W, strain WHI5, hits give low values 0.896 | locus YOR231W, strain MKK1, hits give low values 0.994 | locus YOR265W, strain rbl2, hits give low values 0.966 | locus YOR270C, strain vph1, hits give low values 0.951 | locus YOR290C, strain snf2, hits give low values 0.948 | locus YPL078C, strain atp4, hits give low values 0.931 | locus YPL240C, strain hsp82, hits give low values 0.985 | locus YPL256C, strain CLN2, hits give low values 0.971

NC(Cc1cc(O)c(O)cc1O)C(=O)O (stereo unspecified)
inactive: [1] 1 | locus YCL061C, strain MRC1 (second series), hits give low values 0.967 | locus YDR363W, strain ESC2, hits give low values 0.977 | [2] 1.01 | locus YGR078C, strain PAC10, hits give low values 0.979 | [3] 0.956 | [4] 0.976 | [5] 0.98 | [6] 1.03 | locus YNL322C, strain KRE1, hits give low values 0.942 | [7] 1.01

NCC(O)c1cc(O)c(O)cc1F (stereo unspecified)
inactive: [1] 1 | locus YDR150W, strain NUM1, hits give low values 1.02 | [2] 1.01 | [3] 1.03 | [4] 1.03 | locus YNL153C, strain GIM3, hits give low values 1.01 | locus YNL175C, strain NOP13, hits give low values 0.978 | [5] 0.994 | [6] 1.01 | [7] 1.04 | locus YPL241C, strain CIN2, hits give low values 1.01
